Reference: the supplement of paper PMC12669032

Key:
Experiment in all cases: growth AUC relative to DMSO control (median of replicates) (fraction); higher = more growth (less inhibition), active = hit call of the paper
Settings in all cases: 20 µM; 24 h;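 active = AUC reduced over 20% with Padj below 0.05 in at least 2 of 3 replicates; inactive = otherwise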
[1] = system: Akkermansia muciniphila
Outline: (§1)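 Hourly OD600 readings over 24 h tracked anaerobic gut bacterial monocultures grown at 37 °C in mGAM from OD600 0.05 with 20 µM compound (1% DMSO). After the minimum OD was set to 0, area under the growth curve was normalised to the plate median of solvent-only wells, or to row and column medians on the industrial chemical plate. Values are medians of three biological replicates grown on separate days.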

[2] = system: Bacteroides caccae
Outline: as §1

[3] = system: Bacteroides clarus
Outline: as §1

[4] = system: Bacteroides dorei
Outline: as §1

[5] = system: Bacteroides stercoris
Outline: as §1

[6] = system: Bacteroides thetaiotaomicron
Outline: as §1

[7] = system: Bacteroides uniformis
Outline: as §1

[8] = system: Bifidobacterium longum subsp. longum
Outline: as §1

[9] = system: Clostridium difficile
Outline: as §1

[10] = system: Collinsella aerofaciens
Outline: as §1

Measured: growth AUC

CCOC(=O)CCN(Cc1ccccc1)SN(C)C(=O)O/N=C(/C)SC
inactive: [1] 0.948 | [2] 0.993 | [3] 0.979 | [4] 1.04 | [5] 1.09 | [6] 0.991 | [7] 1.09 | [8] 1.03 | [9] 1.01 | [10] 1.02

N#CC(CCc1ccc(Cl)cc1)(Cn1cncn1)c1ccccc1 (stereo not given)
inactive: [1] 1.02 | [2] 0.967 | [3] 0.961 | [4] 0.952 | [5] 0.941 | [6] 0.94 | [7] 0.873 | [8] 0.978 | [9] 0.957 | [10] 0.968

Cc1nc(N(C)C=O)nc(OC(=O)N(C)C)c1C
inactive: [1] 1.01 | [2] 0.986 | [3] 0.998 | [4] 0.985 | [5] 0.955 | [6] 0.977 | [7] 0.971 | [8] 1 | [9] 0.963 | [10] 0.992

CNC(=O)ON=C(CS(C)=O)C(C)(C)C (stereo not given)
inactive: [1] 1.08 | [2] 1.02 | [3] 0.997 | [4] 1.01 | [5] 0.97 | [6] 1.02 | [7] 1.01 | [8] 0.955 | [9] 1.02 | [10] 1

NCCO.O=C(O)c1nc(Cl)ccc1Cl
inactive: [1] 1.02 | [2] 1.01 | [3] 1.04 | [4] 0.987 | [5] 1.02 | [6] 1.04 | [7] 1 | [8] 1.04 | [9] 1 | [10] 1.02

CCc1cccc(C)c1N(C(=O)CCl)[C@@H](C)COC
inactive: [1] 1.13 | [2] 0.95 | [3] 0.99 | [4] 0.98 | [5] 1.2 | [6] 0.975 | [7] 1 | [8] 1.03 | [9] 0.961 | [10] 0.963

O=c1oc2ccccc2c(O)c1C1CC(c2ccc(OCc3ccc(C(F)(F)F)cc3)cc2)Cc2ccccc21 (mixture of isomers)
inactive: [1] 0.908 | [2] 0.919 | [4] 1.02 | [6] 0.97 | [7] 0.989
active: [3] 0.548 | [5] 0.176 | [8] 0.525 | [9] 0.0158 | [10] 0.788

Cc1cc(C)nc(Nc2ccccc2)n1
inactive: [1] 0.869 | [2] 0.98 | [3] 0.957 | [4] 1 | [5] 0.987 | [6] 0.957 | [7] 0.97 | [8] 1 | [9] 0.983 | [10] 0.999

CCOP(=S)(OCC)Oc1cnccn1
inactive: [1] 0.892 | [2] 0.985 | [3] 0.963 | [4] 1.01 | [5] 0.979 | [6] 0.985 | [7] 0.982 | [8] 1.04 | [9] 0.974 | [10] 0.993

O=C(Nc1ccccc1)c1ccccc1I
inactive: [1] 0.823 | [2] 1.03 | [3] 1 | [4] 0.994 | [5] 1.05 | [6] 1.01 | [7] 0.975 | [8] 1.03 | [9] 1.08 | [10] 1.07

CC(Oc1cc(Cl)c(Cl)cc1Cl)C(=O)O (stereo not given)
inactive: [1] 0.958 | [2] 1 | [3] 0.949 | [4] 0.979 | [5] 0.973 | [6] 0.99 | [7] 0.987 | [8] 0.787 | [9] 1.02 | [10] 1.01

N#CN=C1SCCN1Cc1ccc(Cl)nc1
inactive: [1] 0.871 | [2] 1 | [3] 1 | [4] 0.967 | [5] 1.22 | [6] 0.999 | [7] 0.991 | [8] 1.04 | [9] 1.02 | [10] 0.98

CNC(=O)Oc1cccc2ccccc12
inactive: [1] 1.08 | [2] 0.993 | [3] 1.01 | [4] 0.991 | [5] 1.02 | [6] 0.998 | [7] 1.03 | [8] 1.03 | [9] 1.01 | [10] 0.987

N#Cc1c(O)c(Cl)c(Cl)c(C#N)c1Cl
active: [7] 0.784
inactive: [1] 1.02 | [2] 0.98 | [3] 0.979 | [4] 0.969 | [5] 0.979 | [6] 0.995 | [8] 1.02 | [9] 1.02 | [10] 0.985

CCOC(=O)C(C)OC(=O)c1cc(Oc2ccc(C(F)(F)F)cc2Cl)ccc1[N+](=O)[O-] (stereo not given)
inactive: [1] 0.88 | [2] 0.95 | [3] 0.931 | [4] 0.985 | [5] 0.992 | [6] 0.987 | [7] 0.966 | [8] 0.947 | [9] 0.978 | [10] 0.857

CCC(C)(c1ccc(O)cc1)c1ccc(O)cc1
inactive: [1] 0.984 | [2] 0.989 | [3] 0.925 | [4] 0.967 | [5] 0.927 | [6] 0.973 | [7] 0.991 | [8] 1.02 | [9] 0.997 | [10] 1

CCOP(=S)(OCC)SCSP(=S)(OCC)OCC
inactive: [1] 0.958 | [2] 1 | [3] 0.949 | [4] 0.974 | [5] 1.04 | [6] 1.01 | [7] 0.981 | [8] 1.03 | [9] 0.995 | [10] 0.996

Cc1cc(Cl)ccc1O
inactive: [1] 1.04 | [2] 1.02 | [3] 1.03 | [4] 1.01 | [5] 1.09 | [6] 1.03 | [7] 1 | [8] 0.911 | [9] 1 | [10] 1.01

CO/N=C(/C(=O)OC)c1ccccc1COc1ccccc1C
inactive: [1] 0.899 | [2] 0.979 | [3] 0.957 | [4] 0.964 | [5] 0.993 | [6] 0.907 | [7] 0.955 | [8] 0.874 | [9] 1.02 | [10] 0.991

CCOP(=O)(NC(C)C)Oc1ccc(S(C)=O)c(C)c1 (stereo not given)
inactive: [1] 1.01 | [2] 0.999 | [3] 1.04 | [4] 1.04 | [5] 1.02 | [6] 0.997 | [7] 1.02 | [8] 1.06 | [9] 1.08 | [10] 1

c1cc2c3c(cccc3c1)CC2
inactive: [1] 0.966 | [2] 1 | [3] 1 | [4] 1.01 | [5] 0.991 | [6] 0.999 | [7] 0.994 | [8] 0.961 | [9] 0.993 | [10] 0.995

ClC1=C(Cl)C(Cl)(C2(Cl)C(Cl)=C(Cl)C(Cl)=C2Cl)C(Cl)=C1Cl
inactive: [1] 1.27 | [2] 0.926 | [3] 0.93 | [4] 0.895 | [5] 0.809 | [6] 0.856 | [7] 0.875 | [8] 0.94 | [9] 1 | [10] 0.823

Cc1ccc(N(SC(F)(Cl)Cl)S(=O)(=O)N(C)C)cc1
inactive: [1] 0.918 | [2] 1 | [3] 1 | [4] 1.04 | [5] 1.02 | [6] 1.02 | [7] 1.03 | [8] 1.03 | [9] 0.991 | [10] 0.989

CCS(=O)c1c(C#N)nn(-c2c(Cl)cc(C(F)(F)F)cc2Cl)c1N (stereo not given)
inactive: [1] 0.952 | [2] 1.04 | [3] 0.996 | [4] 1.01 | [5] 1.04 | [6] 0.961 | [7] 0.959 | [8] 1.01 | [9] 1.02 | [10] 1.01

CCOC(=O)c1ccccc1S(=O)(=O)NC(=O)Nc1nc(Cl)cc(OC)n1
inactive: [1] 1.1 | [2] 0.991 | [3] 1.03 | [4] 0.933 | [5] 0.97 | [6] 1.01 | [7] 0.962 | [8] 1.4 | [9] 1.03 | [10] 0.993

OC(Cn1cncn1)(c1ccc(F)cc1)c1ccccc1F (stereo not given)
inactive: [1] 0.876 | [2] 0.976 | [3] 0.971 | [4] 0.988 | [5] 1 | [6] 0.98 | [7] 0.999 | [8] 1.21 | [9] 1 | [10] 0.985

CN=C=S
inactive: [1] 0.945 | [2] 1.01 | [3] 0.977 | [4] 0.988 | [5] 1.07 | [6] 1 | [7] 1 | [8] 1.05 | [9] 1.01 | [10] 1.02
